Screening data from PubChem BioAssay.
Ba CapD inh: CapD enzyme inhibition; purified CapD enzyme, fluorescence intensity read-out; active compounds read low; z-score (no concentration beside the values); 0.23% of 140,000 active; AID 492967; in the data active = z-score mostly below about -2.9, no sharp cut-off; inactive = mostly above about -1.9
* hit, by the source's call. This excerpt belongs to a sample that is enriched for hits.

How did CCN1CCN(CC(O)COc2ccc(C(=O)OC)cc2)CC1 (configuration not stated) do in these assays?
Ba CapD inh: 0.15

What do the screens show for `c1ccc(C2=Nc3ccccc3SC2c2nc3ccccc3[nH]2)cc1` (configuration not stated)?
Ba CapD inh: -4.1*

How did COc1ccc(S(=O)(=O)Nc2cccc(C(F)(F)F)c2)cc1OC do in these assays?
Ba CapD inh: 0.14

How did CC(=O)Nc1ccc2nc(C)sc2c1 do in these assays?
Ba CapD inh: -5.7*

How did CC(=O)N1c2nonc2N(C(C)=O)c2nonc21 do in these assays?
Ba CapD inh: -11*

What do the screens show for `O=C(O)COc1ccccc1/C=C1/SC(=S)N(c2cccnc2)C1=O`?
Ba CapD inh: -4*

Results for COc1ccc2c(c1C)CCC(C1(O)C(=O)N(C)c3ccccc31)C2=O (configuration not stated) ?
Ba CapD inh: 0.34

How did CC1(C)Cc2ccccc2-c2nc(-c3ccccc3)n(CCO)c(=O)c21 do in these assays?
Ba CapD inh: 7.3

What do the screens show for `Cc1[nH]c(-c2ccc(F)cc2)cc1C(=O)NC1CCCC1`?
Ba CapD inh: -0.66

Results for CCOC(=O)c1c(NC(C)=O)nc(SC)n1Cc1cccs1 ?
Ba CapD inh: -0.14

Results for Cc1nc2ccc(NC(=O)c3cccc(Br)c3)cc2s1 ?
Ba CapD inh: -0.085

Results for COc1ccc(CCNc2c[nH]c(=O)[nH]c2=O)cc1OC ?
Ba CapD inh: 0.54

How did C/C(=N\N1C(=O)c2ccccc2C1=O)C1C(=O)c2ccccc2C1=O do in these assays?
Ba CapD inh: -0.46

How did CC(=O)n1c(=S)[nH]c2ccccc21 do in these assays?
Ba CapD inh: -5.2*

Results for COCCCNC(=S)N/N=C/c1ccc(N(C)C)cc1 ?
Ba CapD inh: 43

Results for Cc1cc2c(n1-c1ccc(C(=O)N3CCN(c4ccccc4)CC3)cc1)CCCCC2 ?
Ba CapD inh: -0.89

What do the screens show for `Cc1ccc(S(=O)(=O)NC(=O)Nc2ccc(C(F)(F)F)cn2)cc1`?
Ba CapD inh: -0.14

What do the screens show for `COc1cc2[nH]c(=S)n(C3CC3)c(=O)c2cc1OC`?
Ba CapD inh: 0.08

How did COc1ccccc1NC(=O)C(NC(=O)c1ccccc1NC(=O)c1ccccc1)C(C)C (configuration not stated) do in these assays?
Ba CapD inh: -0.11

How did COc1cc(C(=O)Nc2c(C(=O)c3ccccc3)oc3ccccc23)cc(OC)c1OC do in these assays?
Ba CapD inh: 9.6

How did COc1ccc(C(=O)N/N=C/c2cccc(OC(C)=O)c2)cc1OC do in these assays?
Ba CapD inh: -2.1

How did CC1Sc2cc(S(=O)(=O)NCc3ccccc3)ccc2NC1=O (configuration not stated) do in these assays?
Ba CapD inh: 0.26

Results for Cc1ccc(N=Cc2c(O)[nH]c(=S)[nH]c2=O)cc1 ?
Ba CapD inh: 0.93

Results for CC(C)(C)c1cnnn1-c1ccc(NC(=O)COc2ccccc2)cc1 ?
Ba CapD inh: 0.46

What do the screens show for `O=c1cc(O)c2sc3nc(-c4ccco4)cc(C(F)(F)F)c3c2[nH]1`?
Ba CapD inh: -6.2*

What do the screens show for `COC(=O)c1cccc(N2C(=O)/C(=C\c3cccnc3)SC2=S)c1`?
Ba CapD inh: -0.35

What do the screens show for `CCOC(=O)N1CC=C2C(C#N)=C(N)C(C#N)(C#N)C(c3ccc(-c4ccccc4)cc3)C2C1` (configuration not stated)?
Ba CapD inh: 0.84

How did O=C(Nc1cc(Cl)ccc1Oc1ccc(Cl)c2ccccc12)c1cc(Cl)cc(I)c1O do in these assays?
Ba CapD inh: -0.4

Results for N#CC(c1ccccc1)c1ccccc1C(=O)c1ccccc1 (configuration not stated) ?
Ba CapD inh: -1.1

Results for Cc1occc1C(=O)N1CCCCCC1 ?
Ba CapD inh: 0.015

Results for O=C1CCCC2=C1C(c1ccc(Cl)cc1)Nc1ccccc1N2 (configuration not stated) ?
Ba CapD inh: -2.6

Results for CCN(Cc1cc(=O)oc2ccc(OC)cc12)c1ccccc1 ?
Ba CapD inh: -0.97

What do the screens show for `N#Cc1cc(C(F)(F)F)ccc1Sc1ccc(Br)cc1`?
Ba CapD inh: -0.33

How did CCOC(=O)c1sc2nc(SCC#N)n(Cc3ccco3)c(=O)c2c1C do in these assays?
Ba CapD inh: 4

Results for C=CCSc1nnc(-c2ccc(Cl)cc2)n1CC(OC)OC ?
Ba CapD inh: -2

How did CC(C)NC(=O)Cn1ncc2c1-c1ccccc1OC2 do in these assays?
Ba CapD inh: -0.46

What do the screens show for `Cc1cc(C(=O)O)c(C)n1-c1ccc(Cl)cc1`?
Ba CapD inh: -0.14

Results for O=C(O)CN1C(=O)/C(=C\c2cccc([N+](=O)[O-])c2O)SC1=S ?
Ba CapD inh: -3

How did O=C1/C(=C\c2ccc(Br)o2)CC/C1=C/c1ccc(Br)o1 do in these assays?
Ba CapD inh: -1.2

How did Cc1ccc(S(=O)(=O)CCc2nc(S(=O)(=O)c3ccc(C)cc3)c(N(C)C)o2)cc1 do in these assays?
Ba CapD inh: -0.37

How did Nc1c(Nc2ccc(F)cc2)sc2c(O)cc(=O)[nH]c12 do in these assays?
Ba CapD inh: -4.1*

What do the screens show for `CC(=O)N(C(C)=O)c1ncnc2sc3c(c12)CCCC3`?
Ba CapD inh: -5.4*

How did CCOC(=O)C1CCCN(C(=O)c2ccc(CS(=O)c3ccccc3)o2)C1 (configuration not stated) do in these assays?
Ba CapD inh: 0.085

How did CCc1cccc(CC)c1NC(=O)COC(=O)c1ccc2ccccc2n1 do in these assays?
Ba CapD inh: -0.05

Results for COC(=O)C1=C(C)NC2=C(C(=O)CC(c3cccs3)C2)C1c1cc(OC)c(Br)cc1OC (configuration not stated) ?
Ba CapD inh: 18

Results for CC(=O)Nc1ncnc2sc3c(c12)CCCC3 ?
Ba CapD inh: -8.8*

How did NC(=O)c1cc(-c2ccc3c(c2)OCO3)no1 do in these assays?
Ba CapD inh: -0.57

How did CC(C)NC(=O)c1ccc2c(=O)n(Cc3ccco3)c(=S)[nH]c2c1 do in these assays?
Ba CapD inh: -5.1*

What do the screens show for `CCOc1cc(C(=O)NCCN(C)C)cc(OCC)c1OCC`?
Ba CapD inh: 0.33

How did O=C(Cn1c(=O)oc2ccccc21)Nc1cccnc1 do in these assays?
Ba CapD inh: -1.5

How did Cc1ccc(N2C(=O)NC(=O)/C(=C\c3cc(C)n(-c4cc(C(=O)O)cc(C(=O)O)c4)c3C)C2=O)cc1 do in these assays?
Ba CapD inh: -1.1

Results for COc1ccc(-c2cc(C(F)(F)F)n3nc(C(=O)NCCCn4ccnc4)cc3n2)cc1OC ?
Ba CapD inh: -0.49

What do the screens show for `CC(C)C(=O)NC(C)C(c1cccs1)N1CCOCC1` (configuration not stated)?
Ba CapD inh: -0.39

How did COc1ccc(CCNC(=O)c2c(C)cc(=O)oc2C)cc1OC do in these assays?
Ba CapD inh: 0.43

How did CCN(CC)c1ncnc2sc3c(c12)CCCC3 do in these assays?
Ba CapD inh: -0.17

How did Cc1ccc(S(=O)(=O)CCc2nnc(NC(=O)c3ccc(C)c([N+](=O)[O-])c3)s2)cc1C do in these assays?
Ba CapD inh: 0.29

What do the screens show for `O=C1NC(=S)S/C1=C\c1c(F)cccc1Cl`?
Ba CapD inh: -4.1*

Results for CN(C)C(/C=C/Nc1ccc(I)cc1)=C(C#N)C#N ?
Ba CapD inh: -1.8

What do the screens show for `Oc1c(C(c2ccccc2Cl)N2CCCCC2)ccc2cccnc12` (configuration not stated)?
Ba CapD inh: 61

Results for O=C(O)c1ccc(NC(=O)c2ccc3c(c2)C(=O)N(Cc2ccco2)C3=O)cc1 ?
Ba CapD inh: -7.6*

What do the screens show for `Cc1[nH]c(=O)c(C#N)c(C)c1Cl`?
Ba CapD inh: 0.04

What do the screens show for `COc1ccc(NC(=O)CSc2ncnc3c2oc2ccccc23)cc1`?
Ba CapD inh: 0.04

What do the screens show for `CCOC(=O)c1c(C)cccc1NC(=O)c1cccs1`?
Ba CapD inh: -1.7*
